# Measurements as given in PubChem BioAssay (Tox21).
# Records with an inconclusive call do not appear. Where a call stands in place of a potency, no number is given. Calls of active or inactive are those of the source. Calls come from the whole dose curve; as a rule, active = well fitted cell-killing curve with a large enough effect in the repeat runs; inconclusive = weak or mixed curves; inactive = flat fitted curve, though single readings scatter.
# Experiment: qHTS assay to identify small molecule antagonists of the estrogen related receptor (ERR) signaling pathway from Tox21 library - cell viability counter screen (AID 1224834); note: nearly all actives have a fitted effect of over 30% in size
# Details: ERR reporter cells viability, CellTiter-Fluor, 17.5 h; series mostly up to 92.4 µM
# Source text: National Center for Advancing Translational Sciences [NCATS]
# NIH Chemical Genomics Center [NCGC]
# U.S. Environmental Protection Agency [EPA]
# National Institutes of Environmental Health Sciences [NIEHS]
# National Toxicology Program [NTP]
# U.S. Food and Drug Administration [FDA]
# Estrogen related receptors (ERRs), the first orphan nuclear receptors discovered, play an important role in the control of cellular energy metabolism. ERRs are required for high-energy production in response to the environmental challenges. ERR-alpha was also identified as an adverse marker for breast cancer progression; ERR-alpha-positive tumors have a poor prognosis. To screen and to identify environmental compounds that perturb the ERR signaling pathways could provide valuable information for potential therapeutic or preventive measures in the treatment of metabolic disease. To differentiate true ERR antagonists or agonist from cytotoxic substances, the assay is multiplexed with cell viability assay.
# Tox21 Assay Protocol Summary:
# The ERR cells were dispensed at 2,000 cells/5 ul/well in 1536-well white plates using a Multidrop dispenser. After the assay plates were incubated at a 37 C/5% CO2 incubator for 6 hours, 23 nL of compounds dissolved in DMSO, positive and negative controls or DMSO only was transferred to the assay plate by a pin tool. The plates were incubated at 37 C for 17.5 hours. 1 ul/well of CellTiter-Fluor reagent was added into the assay plates using a Flying Reagent Dispenser. After 30-minute incubation at 37 C/5% CO2, the fluorescence intensity in the plates was measured using a ViewLux plate reader.
# Potency is the fitted concentration of half-maximal effect.
row,Structure (SMILES),Potency
1,Nc1n[nH]c(N)n1,inactive
2,CC1CN1P(=O)(N1CC1C)N1CC1C (stereo not given),inactive
3,CC1(C)COP(Oc2ccccc2)OC1,inactive
4,CN(C)CCc1ccc(O)cc1,inactive
5,O=C(O)C(Br)CBr (stereo not given),inactive
6,C#CCN1C(=O)COc2cc(F)c(N3C(=O)C4=C(CCCC4)C3=O)cc21,inactive
7,C#C[C@]1(O)C=C[C@H]2[C@@H]3CCC4=CC(=O)CC[C@@H]4[C@H]3CC[C@@]21CC,inactive
8,NC(=S)C(N)=S,inactive
9,CCCCN(CCCCO)N=O,inactive
10,COP(=S)(OC)Oc1c(Cl)cc(C)cc1Cl,inactive
11,Cc1ncc(CNC(=O)N(CCCl)N=O)c(N)n1,inactive
12,N#CCBr,inactive
13,CNNC,inactive
14,ClCC(Cl)Cl,inactive
15,CC1(C)C(=O)NC(=O)NC1=O,inactive
16,CN1CCC(N(Cc2ccccc2)c2ccccc2)CC1,inactive
17,CCN(CC)C(C)C(=O)c1ccccc1 (stereo not given),inactive
18,Fc1cc(Br)ccc1CBr,inactive
19,COc1cc(OC)nc(NC(=O)NS(=O)(=O)c2ncccc2OCC(F)(F)F)n1,inactive
20,O=[N+]([O-])c1ccc(CBr)cc1,inactive

row,Structure (SMILES),Potency
1,O=[N+]([O-])c1cccc2cccnc12,inactive
2,COCC(=O)N(c1c(C)cccc1C)N1CCOC1=O,inactive
3,O=C1OC(=O)C2C1C1(Cl)C(Cl)=C(Cl)C2(Cl)C1(Cl)Cl (stereo not given),inactive
4,C[C@]12CC[C@H]3[C@@H](CCC4=CC(=O)CC[C@@]43C)[C@@H]1CC[C@@H]2C(=O)O,inactive
5,CC(Cl)(Cl)[N+](=O)[O-],inactive
6,C(CCOCC1CO1)COCC1CO1 (stereo not given),inactive
7,CCOC(=O)C1(c2ccccc2)CCN(CCc2ccc(N)cc2)CC1,inactive
8,CCc1cc2c(s1)-n1c(C)nnc1CN=C2c1ccccc1Cl,inactive
9,O=C1OC(CCN2CCCCC2)OC1(c1ccccc1)c1ccccc1 (stereo not given),inactive
10,ClCC(Cl)(Cl)Cl,inactive
11,CC1(C)CON(Cc2ccccc2Cl)C1=O,inactive
12,COC(=O)C(c1ccccc1)C1CCCCN1 (stereo not given),inactive
13,C=CCC1=C(C)[C@@H](OC(=O)[C@@H]2[C@@H](C=C(C)C)C2(C)C)CC1=O,54.5 µM (active)
14,CCOC(=O)/C=C(C)/C=C/C[C@@H](C)CCCC(C)C,inactive
15,Cc1ncsc1CCCl,inactive
16,CN1C(=S)CN=C(c2ccccc2)c2cc(Cl)ccc21,inactive
17,CCCCC(=O)Cl,inactive
18,O=[N+]([O-])c1cc(Cl)c(Cl)c(Cl)c1,inactive
19,C[C@@H]1CN(C2CCC(C#N)(c3ccc(F)cc3)CC2)CC[C@]1(C(=O)O)c1ccccc1 (stereo not given in full),inactive
20,CNC(=O)Oc1ccc(N(C)C)c(C)c1,inactive
